HP1b chromo inh – inhibitors of HP1-beta chromodomain binding to methylated histone tails; 390,000 tested, 0.56% active; AlphaScreen HP1-beta / biotin-H3K9me3 peptide binding; Potency, µM (doses to about 114 µM), for inactives: top-dose activity change, negative = inhibition, actives largely listed as inhibitors; note: nearly all actives have a fitted effect of over 70% in size
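HP1-beta protein (50 nM final) preincubated 30 min at room temperature with biotinylated H3(1-18)K9me3 peptide (50 nM) in PBS pH 7.4, 0.01% Tween-20, then compound added for 30 min. AlphaScreen streptavidin donor/nickel chelate acceptor beads (10 ug/mL final), 30 min dark, luminescence read.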
BAZ2B inh – blocks human BAZ2B | AlphaScreen BAZ2B-H3K14Ac peptide displacement | Potency, µM (series often up to 114 µM), for inactives: at the highest dose activity change, negative = inhibition, actives largely listed as inhibitors | 360,000 tested, 4.4% active; note: % is set by controls: 0 for no effect and ±100 for the full control effect; nearly all actives have a fitted effect of over 60% in size
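AlphaScreen displacement of biotin-H3(5-23)K14Ac peptide (50 nM final) from BAZ2B (50 nM final) in PBS pH 7.4, 0.01% Tween-20; complex preformed 30 min RT, then compounds (top 110 uM) 30 min RT, beads 20 min dark.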
JMJD2A Tudor inh – blocks the human JMJD2A Tudor domain; O75164; AlphaScreen JMJD2A-Tudor / H3K4me3 peptide binding; Potency, µM (series often up to 114 µM), inactives show at the highest dose activity change, negative = inhibition, hits mostly inhibitors; 390,000 tested, 4.4% active; note: % is set by controls: 0 for no effect and ±100 for the full control effect; nearly all actives have a fitted effect of over 50% in size
Target sequence (O75164 whole entry, looked up, the tested form may be a part): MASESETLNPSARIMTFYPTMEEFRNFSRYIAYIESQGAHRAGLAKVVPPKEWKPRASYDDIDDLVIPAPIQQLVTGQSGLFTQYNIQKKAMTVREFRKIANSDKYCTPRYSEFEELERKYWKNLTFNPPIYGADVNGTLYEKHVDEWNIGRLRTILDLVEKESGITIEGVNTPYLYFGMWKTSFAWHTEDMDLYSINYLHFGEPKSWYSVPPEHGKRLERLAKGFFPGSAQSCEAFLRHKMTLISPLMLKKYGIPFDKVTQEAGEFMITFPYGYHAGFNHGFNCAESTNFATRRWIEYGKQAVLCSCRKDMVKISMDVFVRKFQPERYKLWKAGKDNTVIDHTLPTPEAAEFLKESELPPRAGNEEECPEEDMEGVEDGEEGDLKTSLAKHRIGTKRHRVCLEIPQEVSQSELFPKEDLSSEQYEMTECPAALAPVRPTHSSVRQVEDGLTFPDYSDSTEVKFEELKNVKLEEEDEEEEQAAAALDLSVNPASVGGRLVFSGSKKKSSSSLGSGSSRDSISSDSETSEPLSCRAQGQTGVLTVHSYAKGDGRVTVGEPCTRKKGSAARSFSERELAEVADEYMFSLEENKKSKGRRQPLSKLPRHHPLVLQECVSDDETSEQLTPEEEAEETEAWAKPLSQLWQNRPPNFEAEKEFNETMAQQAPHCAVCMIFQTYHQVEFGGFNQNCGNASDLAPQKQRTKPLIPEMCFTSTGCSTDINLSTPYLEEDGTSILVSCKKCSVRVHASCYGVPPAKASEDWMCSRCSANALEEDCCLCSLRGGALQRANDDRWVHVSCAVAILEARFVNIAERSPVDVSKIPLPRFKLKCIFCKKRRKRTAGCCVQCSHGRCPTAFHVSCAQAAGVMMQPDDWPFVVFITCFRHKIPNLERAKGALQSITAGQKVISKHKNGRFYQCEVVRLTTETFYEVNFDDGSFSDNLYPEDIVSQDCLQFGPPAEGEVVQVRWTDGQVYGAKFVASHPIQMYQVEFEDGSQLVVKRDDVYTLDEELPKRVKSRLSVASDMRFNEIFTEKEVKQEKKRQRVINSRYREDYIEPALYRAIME
Sfp PPTase inh – Sfp phosphopantetheinyl transferase inhibition | Q9F4F7 | 310,000 tested, 3.5% active | Biochemical Sfp PPTase activity, qHTS | Potency, µM, inactives show largest response in the series, negative = inhibition, most hits filed as inhibitors;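 note: the enzyme is Sfp with the accession as filed and its product quenches rhodamine fluorescence; 0% = enzyme reaction without inhibitor and -100% = no enzyme wells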
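Step 1, compound plus 15 nM Sfp-PPTase, 15 min, room temperature. Step 2, add rhodamine-CoA (5 uM) and BHQ-2-YbbR (12.5 uM). Step 3, read 525/598 nm fluorescence at 0 and 30 min.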
TDP1 block – blocks human tyrosyl-DNA phosphodiesterase 1 | Q9NUW8 | recombinant TDP1, AlphaScreen DNA substrate cleavage | Potency, µM (series often up to 130 µM), without a hit: at the highest dose activity change, negative = inhibition, usual class: inhibitors | 350,000 tested, 0.28% active | AID 485290; note: % is set by controls: 0 for no effect and ±100 for the full control effect; nearly all actives have a fitted effect of over 40% in size
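Tdp1 1 nM final; 15 min RT w/ cpd; substrate 15 nM, 5 min; beads 10 ug/ml, 10 min; AlphaScreen read. Neg ctrl: no enzyme.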
G9a block – G9a (human) methyltransferase inhibition; Q96KQ7; G9a H3K9 monomethylation, AlphaScreen, 2 h; AID 504332; 350,000 tested, 8.8% active; Potency, µM (titrated, usually from 102 µM), for inactives: at the top dose activity, negative = inhibition, hits mostly inhibitors; note: % is set by controls: 0 for no effect and ±100 for the full control effect; nearly all actives have a fitted effect of over 75% in size
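Using a bead-based AlphaScreen, monomethylated H3K9 product from 2 h room-temperature reactions (G9a 20 nM, peptide 500 nM, SAM 20 uM) was detected with 0.5 ug/mL rabbit anti-H3K9me1 antibody.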
Numbers without * were called inactive; u = inconclusive; x = no result shown; ! = not confirmed by another sample; [ ] = another dose, or the depositor's remark. Shown are actives, neighbours in structure and some others; about 12% of the full set was active somewhere. Calls come from the whole dose curve; as a rule, active = well fitted curve in the direction sought with a large enough effect; inconclusive = small, poorly fitted or top-dose-only effect, or another doubt; inactive = no such curve, though single readings can be large; an effect the other way counts as inactive or inconclusive. Potency is the fitted concentration of half-maximal effect.

SMILES	HP1b chromo inh	BAZ2B inh	JMJD2A Tudor inh	Sfp PPTase inh	TDP1 block	G9a block
CC(C)c1ccc(Nc2nc(Cl)nc(NCc3ccco3)n2)cc1	28%	0%	-12%[11.4 µM]	23%	4%	-1%[12.7 µM]
CCOC(=O)Cn1nc(-c2ccccc2)c2cnc3ccc(OCC)cc3c21	1%	x	-30%	x	9%	-15%[59 µM]
COc1ccc(N(C(=O)c2ccco2)C(C(=O)NC2CCCC2)c2ccc(N(C)C)cc2)cc1 (stereo not given)	-26%	50µM*	u	-7%	5%	79µM*
COc1ccc(C(=O)N2CCN(C3CCC(c4ccccc4)CC3)CC2)cc1OC (stereo not given)	-49%	50µM*	2.8µM*	-26%	-7%	3.2µM*
CCOC(=O)c1sc(N2C(=O)c3oc4ccc(F)cc4c(=O)c3C2c2ccc(O)cc2)nc1C (stereo not given)	48%	-2%	8%	x	1%	6%[59 µM]
CCn1c(=S)[nH]c2cc(C(=O)O)ccc21	x	-12%	x	u	4%	45µM*
COc1ccc(S(=O)(=O)NC2(C(F)(F)F)NC(=O)N(CCc3ccccc3)C2=O)cc1 (stereo not given)	35%	-13%	0%	19%	3%	45µM*
CCCCN(CC)CCCNC(=O)c1sc2nc3n(c(=O)c2c1C)CCCCC3	28%	-4%	-8%	x	8%	8.9µM*
O=[N+]([O-])c1ccc(C[n+]2ccc(Cc3ccccc3)cc2)cc1	32%	-27%	-8%	-15%	5%	13µM*
Nc1nc(-c2nn(Cc3ccccc3F)c3ncccc23)ncc1C1CC1	x	x	x	15%	8%	x
COc1cccc(-n2cc(-c3ccc(F)cc3)[nH]c2=S)c1	14%	50µM*	45µM*	u	x	u
O=S1(=O)Nc2c(cc(Cl)c3ccc(Cl)nc23)-c2ccccc21	u	x	40µM*	x	u	x
Cn1nnnc1Sc1ncnc2scc(-c3cccc(Cl)c3)c12	x	x	-27%	x	x	x
Cc1ccc(S(=O)(=O)N/N=C/c2ccc(O)cc2O)cc1[N+](=O)[O-]	-3%	2%	-27%	50µM*	0%	45µM*
C=CCn1c(C(C)NC(=O)c2cccc(C)c2)n[nH]c1=S (stereo not given)	39%	-4%	18µM*	11%	0%	28µM*
C/C(=N\NC(=O)c1cccc(S(=O)(=O)Nc2ccccc2Cl)c1)c1ccc(-n2ccnc2)cc1	34%	5%	-21%	-19%	14%	9%[12.7 µM]
COc1cc(C(=O)N/N=C(\C)Cc2ccccc2)cc(OC)c1OC	11%	-8%	8.9µM*	-6%	3%	14%
CCCn1nnnc1NCc1cccc(OC)c1OC	6%	-5%	11%[57.1 µM]	9%	5%	u
CC(C)OC(=O)C1Cc2ccccc2CN1S(=O)(=O)c1cccs1 (stereo not given)	40%	u	-8%	7%	x	79µM*
O=C(O)[C@H]1CN[C@H](C(=O)O)C1	x	x	x	u	12%	x
CCn1c(SCC(=O)c2ccc3c(c2)OCCO3)nnc1C(C)C	-12%	0%	-16%	u	-5%	45µM*
CCNC(=O)C1CCCN1S(=O)(=O)c1ccc(OC)cc1 (stereo not given)	7%	8%	-6%	14%	-3%	8.9µM*
Cc1ccccc1C(=O)N1CCC(n2nccc2NC(=O)C2CC2)CC1	14%	-5%	-3%	8%	-1%	x
Cc1ccccc1C(OCCN(C)C)c1ccccc1 (stereo not given)	32%	0%	28µM*!	14%	5%	40µM*!
Cc1ccccc1OCC(=O)NN1C(=O)C2C3C=CC(O3)C2C1=O (stereo not given)	-2%	-17%	-17%	50µM*	10%	u
